Bioassay records (PubChem)
Compounds with a hit are over-represented: about 19% of the library has one in this group of screens.
IL1B secr inh: blocks inflammasome-driven IL-1 beta release; THP-1 LPS/ATP IL-1B secretion, AlphaLISA, 16 h; stronger effect = lower value; activity change, % at 57.5 µM; hit rate 4.7% among 360,000; in the data active means activity change below about -50%; inconclusive means mostly about -30% to -49%
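THP-1 cells pretreated 1 hr with compounds (up to 57.5 uM final), then stimulated with LPS (250 ng/mL final) plus ATP (1.25 mM final); secreted IL-1B measured by AlphaLISA after 16 hr, decreased signal indicating inhibition.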
HT1080-NT tox: kills 2HG-producing HT-1080-NT fibrosarcoma cells | HT-1080-NT fibrosarcoma viability, CellTiter-Glo ATP luminescence, 48 h | Potency, µM (top dose mostly 46.1 µM), for the others: at the top dose activity, negative = less viability, actives largely listed as cytotoxic | hit rate 1.6% among 360,000 | AID 686970;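 further: NT is the 2HG producing partner of a matched IDH1 knockdown line; potency means the concentration at half of the fitted maximal effect; 0% = DMSO-treated cells and -100% = media-only wells without cells; nearly all actives have a fitted effect of over 55% in size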
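Read-out is CellTiter-Glo luminescence after 10 minutes at room temperature, following 48 hours' compound treatment of HT-1080-NT cells (750 cells/well, RPMI, 5% FBS, 37 degrees C).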
TDP1 cell CPT: growth inhibition of DT40 Tdp1-/-;hTDP1 cells with camptothecin (screen for TDP1 inhibitors). chicken DT40 Tdp1-/-;hTDP1 cells + 20 nM CPT, ATP luminescence, 48 h. Potency, µM (series often up to 46.2 µM), inactives show at the highest dose activity change, negative = growth inhibition, most hits filed as inhibitors. hit rate 12% among 420,000. AID 686979; further: potency means the concentration at half of the fitted maximal effect; nearly all actives have a fitted effect of over 55% in size
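Chicken DT40 Tdp1-/- cells stably complemented with human TDP1 were seeded at 400 cells/well in medium containing 20 nM camptothecin, exposed to pin-transferred compounds, and grown at 37 °C for at least 48 hr. Viability was read as ATP luminescence.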
TDP1 cell noCPT: qHTS for Inhibitors of human tyrosyl-DNA phosphodiesterase 1 (TDP1): qHTS in cells in absence of CPT; DT40 Tdp1-/- hTDP1 cells, no CPT, ATP luminescence, 48 h; hit rate 15% among 420,000; Potency, µM (top dose mostly 46.2 µM), for inactives: at the top dose activity change, negative = growth inhibition, hits mostly inhibitors; further: potency means the concentration at half of the fitted maximal effect; nearly all actives have a fitted effect of over 55% in size
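Seeded 400 DT40-hTDP1 cells/well (vehicle DMSO, no 20 nM CPT); pinned compounds; ≥48 hr at 37 °C; CellTiter-Glo luminescence as viability measure.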
HT1080 IDH1KD tx: HT-1080 IDH1 knockdown cell toxicity (counter line); HT-1080 IDH1 knockdown viability, ATP luminescence, 48 h; Potency, µM (series often up to 46.1 µM), inactives show at the top dose activity, negative = toxicity, actives largely listed as cytotoxic; hit rate 2% among 360,000; AID 686971;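 further: potency means the concentration at half of the fitted maximal effect; 0% = DMSO wells and -100% = cell-free medium wells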
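Using the IDH1-knockdown HT-1080 line run in the same batch and compound series as the NT line, viability after 48 h at 37 °C was determined by CellTiter-Glo luminescence and expressed as % activity.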
* hit, by the source's call; ? = inconclusive; / = no result given; [ ] = dose if it differs, or a comment. Unless noted, the call rests on the fitted dose curve; in most records, active means well fitted curve in the direction sought with a large enough effect; inconclusive means small, poorly fitted or top-dose-only effect, or another doubt; inactive means no such curve, though single readings can be large; an effect the other way counts as inactive or inconclusive. Unless noted, on the % scale 0 is the no-effect control and ±100 the full control effect.

SMILES	IL1B secr inh	HT1080-NT tox	TDP1 cell CPT	TDP1 cell noCPT	HT1080 IDH1KD tx
O=C(Nc1ccc(Cl)c(Cl)c1)OCCNC(=O)c1cccc(Cl)c1	-14	?	6.5µM*	12µM*	?
Cc1sc2ccccc2[n+]1C	/	/	4µM*	3.2µM*	/
CN(C)CCCN(C(=O)c1ccc(C(=O)c2ccccc2)cc1)c1nc2ccc(F)cc2s1	-27	-18%	?	?	-11%
CC(C)(C)NC(=O)CN1C(=O)NC(c2ccccc2)(c2ccccc2)C1=O	2	-6%	0%	1%	-6%
C(=C\c1c[nH]c2ccccc12)/c1ccnc2ccccc12	/	/	?	20µM*	/
Cc1cc2c(NC3CCCCC3)ncnc2s1	-12	-23%	?	13µM*	-5%
CCOc1ccc(CCNC(=O)C(CC(C)C)N2Cc3ccccc3C2=O)cc1OCC (configuration not stated)	/	/	10µM*	9.2µM*	/
COc1ccc2sc(NC(=O)c3ccco3)nc2c1	8	?	?	-24%	-20%
O=C(N/N=C/c1ccc(O)cc1O)c1ccncc1	176	?	8.2µM*	4.6µM*	7.3µM*
Cc1cc(-c2ccc(C)c(S(=O)(=O)NCC3CCN(Cc4ccc(F)cc4)CC3)c2)on1	-88*	?	18µM*	?	?
O=C1C=C(c2ccc3[nH]ccc3c2)C[C@@H](c2ccc(F)cc2)C1	-6	-3%	12µM*	?	-18%
CCc1nnnn1-c1ccc([N+](=O)[O-])cc1C	0	11%	3%	9%	9%
Cc1cc(C)c(C)c(C(=O)c2ccccc2C(=O)O)c1C	34	1%	3.7µM*	3.3µM*	-2%
CCOc1ccc(CNC(=O)c2ccc(Sc3ccc(Cl)cc3)c(NC(C)=O)c2)cc1	?	-22%	23µM*	18µM*	?
O=C(/C=C/c1ccc(Cl)cc1Cl)N(Cc1ccc(Cl)cc1)C1CCS(=O)(=O)C1 (configuration not stated)	0	0%	?	16µM*	-3%
COC(=O)c1[nH]c2ccccc2c1NC(=O)CN1CCN(C/C=C/c2ccccc2)CC1	-76*	?	26µM*	?	?
Fc1ccccc1/C=C1\CCCC2=C1NC(=S)NC2c1ccccc1F (configuration not stated)	-5	-19%	?	?	?
CC1(C)CC(=O)C(C(c2ccc3c(c2)OCO3)C2C(=O)CC(C)(C)CC2=O)C(=O)C1	30	16%	-19%	-12%	29%
COCCNC(=S)N/N=C(\C)c1ccc(OC(F)F)cc1	-11	2%	16µM*	3%	0%
Cc1sc2ncnc(SCC(=O)N3CCCC(C(F)(F)F)C3)c2c1C (configuration not stated)	4	18%	-10%	-6%	8%
Cc1ccc(NC(=S)N2CCC(c3nc4ccccc4s3)CC2)cc1	-50*	?	?	?	4%[9.24 µM]
Cc1nc2ccc(Cl)cn2c1[N+](=O)[O-]	-23	1%	2%	0%	2%
O=C(NC(=S)Nc1ccc(N2CCCCC2)cc1)c1ccco1	-7	7.1µM*	-1%	-24%	14µM*
CCN(CC)S(=O)(=O)c1ccc(N2CCOCC2)c(NC(=O)CCOc2ccccc2)c1	-10	5%	?	15µM*	2%
Cc1ccc(C(C)C)c(OCCN)c1	-11	-7%	-29%	?	2%
SMILES	IL1B secr inh	HT1080-NT tox	TDP1 cell CPT	TDP1 cell noCPT	HT1080 IDH1KD tx
O=C1CCN(CCc2ccccc2)CCN1CCO	13	7%	4%	-12%	7%
COc1cccc(C(c2nnnn2Cc2ccccc2)N2CCN(C(=O)c3ccco3)CC2)c1OC (configuration not stated)	-12	-11%	?	23µM*	-14%
Cn1nc(C(=O)OCC(=O)c2ccc(Cl)cc2)c2ccccc2c1=O	19	6%	2%	6%	7%
CCN1/C(=C2\SC(=S)N(Cc3ccccc3)C2=O)Sc2ccccc21	-3	11%	-23%	?	12%
N/C(=N\c1nc2ccccc2o1)NC(=O)/C=C/c1ccccc1	-12	?	?	18µM*	-23%
CNC(=O)CS(=O)CC(=O)Nc1cc(OC(C)C)c(Cl)cc1Cl (configuration not stated)	-2	2%	-4%	-1%	-7%
CC(NC(=O)C(=O)N/N=C/c1ccccc1)c1ccccc1 (configuration not stated)	27	-3%	-17%	-19%	-1%
COc1ccc(N(Cc2ccco2)C(=O)c2ccccc2F)cc1OC	-6	4%	?	?	-2%
COc1ccc(CCNC(=O)Cn2nc(C)n3c(cc4cc(F)ccc43)c2=O)cc1OC	/	/	4%	5%	/
C=C1C(=O)OC2C1C(OC(=O)C(C)=CC)CC(=C)C1C(O)C3OC3(C)C21O (configuration not stated)	-101*	-1%	15µM*	15µM*	15µM*
COc1ccc(CCNc2ncnc3c2cnn3-c2ccc(C)c(Cl)c2)cc1	/	/	21µM*	?	/
CCc1c(C)nc(SCC(N)=O)c(C#N)c1C	16	-1%	-12%	-10%	-7%
COc1ccc2[nH]c3c(c2c1)CCN1C(=O)N([C@@H](C)C(=O)NCc2c(F)cccc2Cl)C(=O)[C@]31C	-8	-5%	18µM*	?	-1%
Cc1ccc(NC(=O)c2csc(-c3ccccc3)c2C)cc1	-23	?	?	?	?
CC(C(=O)NCc1ccccc1)n1c(CSCCOc2ccccc2)nc2ccccc21 (configuration not stated)	6	16%	?	?	4%
c1ccc(NCc2nc(-c3ccccc3)no2)cc1	-3	9%	5%	-18%	9%
CCn1c2ccccc2c2cc(CNCCCN3CCOCC3)ccc21	-14	?	21µM*	16µM*	21µM*
CN(C)C(C)(C)/C=C/C(O)(c1ccccc1)c1ccccc1	-15	8%	-16%	-12%	18%
